Test results: PubChem BioAssay (NCATS)
Results filed as inconclusive are left out. Active and inactive are the calls of the source. Unless noted, calls follow the shape of the dose curve; as a rule, active = well fitted curve in the direction sought with a large enough effect; inconclusive = small, poorly fitted or top-dose-only effect, or another doubt; inactive = no such curve, though single readings can be large; an effect the other way counts as inactive or inconclusive.

Experiments:
[1] = target: Pyruvate kinase PKM (Homo sapiens) (UniProt P14618); test: qHTS Assay for Activators of Human Muscle Pyruvate Kinase (AID 954; active = well fitted curve in the direction sought with a large enough effect, not every such curve was filed as active)
Sequence of Pyruvate kinase PKM (Homo sapiens) (P14618 whole entry, looked up): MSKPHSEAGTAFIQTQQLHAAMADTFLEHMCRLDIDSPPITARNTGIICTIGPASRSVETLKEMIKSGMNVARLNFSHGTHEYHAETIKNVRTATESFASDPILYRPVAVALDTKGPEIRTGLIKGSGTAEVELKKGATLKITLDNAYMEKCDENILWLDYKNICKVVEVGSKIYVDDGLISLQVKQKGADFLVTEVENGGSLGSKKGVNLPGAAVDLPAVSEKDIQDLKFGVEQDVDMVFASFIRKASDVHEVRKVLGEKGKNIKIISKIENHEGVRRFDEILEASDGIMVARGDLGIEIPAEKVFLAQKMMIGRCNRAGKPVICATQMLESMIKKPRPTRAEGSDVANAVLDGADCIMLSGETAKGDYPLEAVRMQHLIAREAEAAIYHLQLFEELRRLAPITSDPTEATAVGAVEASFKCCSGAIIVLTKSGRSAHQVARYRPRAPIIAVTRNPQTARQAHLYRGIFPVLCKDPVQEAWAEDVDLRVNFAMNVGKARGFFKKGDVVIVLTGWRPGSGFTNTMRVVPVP
Outline: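 Enzyme was run at intermediate activity so both inhibitors and activators could be detected. ATP formed from ADP and PEP by 0.1 nM human PKM2 during a 1 h room-temperature incubation was quantified by coupled luciferase luminescence.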

[2] = MultiTox-Fluor Cytotoxicity Assay - LYMP1-001 - Dead Cells (AID 946); also: potency is read from the fitted curve at half-maximal effect
Outline: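 In this qHTS, 15 uM tetraoctylammonium bromide defined 100% and DMSO defined basal activity. Lymphoblastoid cells (LYMP1-001, 2500 per well) received compound for 16 hr at 37 C before a fluorogenic dead-cell substrate readout at 485/520 nm.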

[3] = MultiTox-Fluor Cytotoxicity Assay - LYMP1-001 - Live Cells (AID 947)
[4] = Cell Viability - LYMP1-002 - Assay at 16 hr (AID 948); also: potency is read from the fitted curve at half-maximal effect
Outline: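 LYMP1-002 human lymphoblastoid cells, 2500/well; 5 hr 37 C; cpd 16 hr 37 C; CellTiter-Glo 30 min RT; luminescence (ATP). Concentration-response, Hill-fit AC50. Pos ctrl tetraoctylammonium bromide.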

[5] = MultiTox-Fluor Cytotoxicity Assay - LYMP1-002 - Live Cells (AID 955);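 also: cells exposed to compound for 16 hours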; also: potency is read from the fitted curve at half-maximal effect
Outline: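 Cytotoxicity in the human lymphoblastoid line LYMP1-002 is measured as loss of live-cell protease activity after 16 h treatment in complete culture medium. AC50 is derived from Hill-equation fits of qHTS concentration-response data.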

[6] = MultiTox-Fluor Cytotoxicity Assay - LYMP1-003 - Dead Cells (AID 961);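 also: cells exposed to compound for 16 h at 37 °C; nearly all actives have a fitted effect of over 70% in size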
Outline: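 Acute toxicity is scored as increased dead-cell protease activity in human lymphoblastoid LYMP1-003 cells after 16 h compound exposure in complete culture medium. Activity is normalized to DMSO basal and 15 uM tetraoctylammonium bromide as full response.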

[7] = MultiTox-Fluor Cytotoxicity Assay - LYMP1-003 - Live Cells (AID 962);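 also: cells exposed to compound for 16 hours at 37 °C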; also: potency is read from the fitted curve at half-maximal effect
Outline: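 Cells plated at 2500 per well and incubated 5 hr; compounds added and incubated 16 hr at 37 C; MultiTox-Fluor reagent added for 60 min at room temperature; fluorescence of liberated AFC measured at 405/510 nm.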

[8] = Cell Viability - LYMP1-003 - Assay at 24 hr (AID 963); also: potency is read from the fitted curve at half-maximal effect
Outline: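 Acute toxicity in LYMP1-003 lymphoblastoid cells: 24 hr compound treatment at 37 C, ATP measured with CellTiter-Glo after 30 min at room temperature. AC50 derived by fitting the Hill equation to qHTS titrations.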

[9] = Cell Viability - LYMP1-003 - Assay at 40 hr (AID 964); also: nearly all actives have a fitted effect of over 60% in size; also: potency is read from the fitted curve at half-maximal effect
Outline: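 This qHTS cytotoxicity screen treats human lymphoblastoid cells (LYMP1-003) with compounds for 40 hr and quantifies cellular ATP via luciferase luminescence.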

[10] = Cell Viability - LYMP2-003 (AID 965);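 also: cells exposed to compounds for 24 h before reading; nearly all actives have a fitted effect of over 50% in size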; also: potency is read from the fitted curve at half-maximal effect
Outline: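 CellTiter-Glo luminescence (cellular ATP) after 24 h compound exposure at 37 C in complete medium; 2500 cells/well, 5 h settling beforehand. Concentration-response fitted to standard Hill equation for AC50. Tetraoctylammonium bromide served as positive control.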

[11] = Cell Viability - LYMP2-005 (AID 967); also: series mostly up to about 92 µM
Outline: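 Steps: seed 2500 LYMP2-005 cells/well, incubate 5 h at 37 C, add compound, incubate 24 h at 37 C, add CellTiter-Glo, wait 30 min at RT, read luminescence. Concentration-response data fitted to Hill equation for AC50.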

[12] = Cell Viability - LYMP2-009 (AID 968); also: series mostly up to about 92 µM; nearly all actives have a fitted effect of over 55% in size
[13] = Cell Viability - LYMP2-011 (AID 969); also: nearly all actives have a fitted effect of over 60% in size; also: potency is read from the fitted curve at half-maximal effect
Outline: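 Acute toxicity is scored as a concentration-dependent drop in intracellular ATP of a human lymphoblastoid line after 24 hr treatment. Values are AC50s modeled with the Hill equation.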

[14] = Cell Viability - LYMP2-013 (AID 970); also: nearly all actives have a fitted effect of over 55% in size; also: potency is read from the fitted curve at half-maximal effect
Outline: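 Acute toxicity was measured in human lymphoblastoid cells (2500/well) exposed to compound titrations for 24 hr, with ATP luminescence (CellTiter-Glo) as read-out and AC50 fitted by Hill equation.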

[15] = Cell Viability - LYMP2-015 (AID 971); also: nearly all actives have a fitted effect of over 55% in size
Outline: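 Acute toxicity was scored as a concentration-dependent drop in intracellular ATP in lymphoblastoid cells after 24 hr compound exposure in complete medium. Detection used CellTiter-Glo luciferase luminescence.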

[16] = Cell Viability - LYMP2-017 (AID 972);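 also: cells exposed to compound for 24 hours at 37 °C; nearly all actives have a fitted effect of over 55% in size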; also: potency is read from the fitted curve at half-maximal effect
Outline: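 Steps: plate 2500 lymphoblastoid cells per well; incubate 5 hr at 37 C; add compound across a concentration series and incubate 24 hr at 37 C; add CellTiter-Glo and read luminescence after 30 min at room temperature; fit Hill curves for AC50.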

[17] = Cell Viability - LYMP2-019 (AID 973); also: nearly all actives have a fitted effect of over 55% in size; also: potency is read from the fitted curve at half-maximal effect
Outline: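 Cells plated at 2500/well and allowed 5 hr at 37 C before compound addition. After 24 hr incubation, CellTiter-Glo reagent was added, plates sat 30 min at room temperature, and luminescence was recorded.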

[18] = target: Pyruvate kinase PKM (Homo sapiens) (UniProt P14618); test: qHTS Assay for Inhibitors of Human Muscle Pyruvate Kinase (AID 958); conditions: purified human PKM enzyme activity
Outline: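 Human PKM2 activity is measured as ATP generation, detected by luciferase-coupled luminescence. The enzyme (0.1 nM) acts on 0.5 mM PEP and 0.1 mM ADP for 1 h at ambient temperature; data are normalized to uninhibited and full-inhibition wells.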

[19] = target: Pyruvate kinase (Leishmania mexicana) (UniProt Q27686); test: qHTS Validation Assay for Activators of Leishmania Mexicana Pyruvate Kinase (AID 959)
Sequence of Pyruvate kinase (Leishmania mexicana) (Q27686 2-499 E452W): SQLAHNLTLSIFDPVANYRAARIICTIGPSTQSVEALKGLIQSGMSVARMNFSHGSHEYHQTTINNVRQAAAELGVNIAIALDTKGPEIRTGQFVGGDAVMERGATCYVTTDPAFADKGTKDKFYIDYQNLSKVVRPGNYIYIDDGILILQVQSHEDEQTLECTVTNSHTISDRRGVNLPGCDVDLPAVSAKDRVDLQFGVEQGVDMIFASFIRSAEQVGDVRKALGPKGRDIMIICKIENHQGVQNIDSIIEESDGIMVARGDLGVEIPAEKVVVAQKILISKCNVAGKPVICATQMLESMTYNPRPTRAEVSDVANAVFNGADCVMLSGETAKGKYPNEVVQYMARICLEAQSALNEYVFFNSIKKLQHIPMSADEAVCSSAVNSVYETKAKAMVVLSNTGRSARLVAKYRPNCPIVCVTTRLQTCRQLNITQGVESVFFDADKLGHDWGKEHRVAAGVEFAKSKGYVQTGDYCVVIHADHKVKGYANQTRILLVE
Outline: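 Mutant LmPYK (E451W), 0.2 nM, plus 0.5 mM PEP and 0.1 mM ADP in 50 mM imidazole pH 7.2 containing 0.01% Tween 20 and 0.05% BSA. Incubated 1 h at room temperature; luminescence via PKLight, normalized to DMSO.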

[20] = MultiTox-Fluor Cytotoxicity Assay - LYMP1-002 - Dead Cells (AID 960); also: nearly all actives have a fitted effect of over 60% in size; also: potency is read from the fitted curve at half-maximal effect
Outline: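 Acute cytotoxicity in a human lymphoblastoid line is scored as rising dead-cell protease signal after 16 hr exposure at 37 C, measured fluorometrically (485/520).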

Measured: Potency

COc1ccc(Cc2nccc3cc(OC)c(OC)cc23)cc1OC
inactive: [1]

CCN(CC)CCNC(=O)c1ccc(N)cc1
inactive: [1]

CCN1CCC[C@H]1CNC(=O)c1cc(S(N)(=O)=O)ccc1OC
inactive: [1]

CC(=O)c1ccc(S(=O)(=O)NC(=O)NC2CCCCC2)cc1
not listed: [18] | [19] | [20]
inactive: all other assays above

CC(=O)CCCCn1c(=O)c2c(ncn2C)n(C)c1=O
inactive: [1]

CC(C)(C)c1ccc(C(O)CCCN2CCC(C(O)(c3ccccc3)c3ccccc3)CC2)cc1 (stereo not given)
inactive: [1]

CC(=O)N[C@@H](CS)C(=O)O
inactive: [1]

CC1(C)CCC2=C(O1)c1ccccc1C(=O)C2=O
inactive: [1]

CCN(CC)C(=O)c1ccc(O)c(OC)c1
inactive: [1]

COc1cccc(-c2cc(=O)c3ccccc3o2)c1N
inactive: [1] | [19]
active: [18] 15.8 µM

COc1ccccc1N1CCN(CCCNc2cc(=O)n(C)c(=O)n2C)CC1
inactive: [1]

CN(C)CCC(c1ccccc1)c1ccccn1 (stereo not given)
not listed: [1] | [18] | [19]
inactive: all other assays above

CC1=C(/C=C/C(C)=C/C=C/C(C)=C/C(=O)Nc2ccc(O)cc2)C(C)(C)CCC1
active: [2] 79.4 µM | [4] 50.1 µM | [5] 25.1 µM | [20] 31.6 µM | [7] 50.1 µM | [8] 50.1 µM | [9] 39.8 µM | [10] 39.8 µM | [13] 63.1 µM | [14] 50.1 µM | [16] 50.1 µM | [17] 50.1 µM
inactive: [1]

NC(N)=Nc1nc(CSCC/C(N)=N/S(N)(=O)=O)cs1
inactive: [1]

CCCCC1C(=O)N(c2ccccc2)N(c2ccccc2)C1=O
not listed: [16] | [18] | [19]
inactive: all other assays above

CCN(CC)CCOC(=O)c1ccc(N)cc1
inactive: [1]

O=C1NCC2(CCN(CCc3ccccc3)CC2)O1
inactive: [1]

C[N+](C)(C)CCCCCC[N+](C)(C)C
inactive: [1]

CC(C)OC(=O)C(C)(C)Oc1ccc(C(=O)c2ccc(Cl)cc2)cc1
inactive: [1]

NCCS
inactive: [1]

O=c1c(O)c(-c2ccc(O)cc2)oc2cc(O)cc(O)c12
not listed: [1] | [18] | [19]
inactive: all other assays above

O=c1cc(-c2ccc(O)cc2)oc2cc(O)cc(O)c12
inactive: [1] | [19] | [20] | [7] | [8] | [10] | [11] | [17]
active: [2] 79.4 µM

O=c1c(-c2ccc(O)cc2)coc2cc(O)ccc12
not listed: [9] | [18] | [19]
inactive: all other assays above
